This is a sample that favours compounds with a hit; in the whole collection about 2.9% have one here.
a7 integrin act: activates integrin-mediated alleviation for muscular dystrophy | alpha7betagal myoblasts, beta-gal FDG fluorescence, 48 h | Potency, µM (highest dose often 38.3 µM), for inactives: top-dose activation, most hits filed as activators | hit rate 0.064% among 350,000 | AID 624291; active = well fitted activation curve with a large enough effect; inconclusive = small, poorly fitted or top-dose-only effect; inactive = no such curve, though single readings can be large or run the other way;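 also: potency is read from the fitted curve at half-maximal effect; 100% = response of the positive control SU9516; nearly all actives have a fitted effect of over 60% in size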
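Alpha7betagal+/- myoblasts (passage 13) were plated 16-24 hr, then exposed to compounds (1:260 dilution of DMSO stock) for 48 hours at 37C. After MPER lysis, β-galactosidase reporter activity was read as FDG fluorescence (ex 480/em 540) after 30 minutes.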
DRD3 antagonist: blocks the human D3 dopamine receptor | hit rate 2.5% among 360,000 | D3R cells, DiscoveRx beta-arrestin luminescence, antagonist mode; hits give low values | max response, negative = inhibition, %; in the data active = max response below about -50%; inconclusive = no clear call, values can overlap the other calls; also: % is scaled to controls: 0 for no effect and ±100 for the full control effect
Target sequence (P35462 whole entry, looked up): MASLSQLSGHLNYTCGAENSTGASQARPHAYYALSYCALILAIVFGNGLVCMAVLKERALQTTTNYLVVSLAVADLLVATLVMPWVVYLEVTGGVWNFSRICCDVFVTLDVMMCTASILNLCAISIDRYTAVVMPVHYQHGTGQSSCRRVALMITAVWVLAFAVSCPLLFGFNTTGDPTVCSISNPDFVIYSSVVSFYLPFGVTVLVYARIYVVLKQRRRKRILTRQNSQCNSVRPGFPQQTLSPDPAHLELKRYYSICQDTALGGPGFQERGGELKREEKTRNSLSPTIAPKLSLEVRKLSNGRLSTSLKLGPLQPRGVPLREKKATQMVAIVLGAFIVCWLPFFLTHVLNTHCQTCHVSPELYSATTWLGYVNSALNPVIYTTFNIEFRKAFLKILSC
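Cells plated overnight at 1500 cells/well, then exposed to library compounds with dopamine controls for 90 minutes at 37 degrees C. DiscoveRx reagent added for 30–60 minutes at room temperature; luminescence read, quantitative HTS format.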
D3 ag: activates the human D3 dopamine receptor. max activation, %. D3R DiscoveRx beta-arrestin cells, luminescence, 90 min. hit rate 0.58% among 410,000; in the data active = max activation above about 30%; also: 0% is about no effect
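Agonist-mode cell screen: cells plated at 1500/well and incubated overnight at 37 °C, then exposed to library compounds for 90 min at 37 °C. Detection reagent was added for 30–60 min at room temperature, and luminescence was read.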
Starred values were filed as active, the others as inactive; ? = inconclusive; nt = not tested or not shown; [ ] = remark or other dose.

SMILES | a7 integrin act | DRD3 antagonist | D3 ag
CCCN1CCC(C(=O)NC(c2ccc(Cl)cc2)c2ccsc2)CC1 (stereo unspecified) | nt | -56* | -14
CC1CCN(C(=O)/C(=C\c2cccs2)NC(=O)c2ccccc2)CC1 | ? | 5 | 7
CS(=O)CCC(NS(=O)(=O)c1ccccc1)C(=O)O (stereo unspecified) | 11% | -14 | 15
O=C1NC[C@H](Cc2ccccc2)N(C[C@@H]2CCCN2C[C@H](Cc2ccccc2)N2C[C@H](Cc3ccccc3)N(CCc3ccccc3)C(=O)C2=O)C1=O | nt | 3 | -18
Cn1nnc(NC(=O)c2ccco2)n1 | -7% | 11 | 1
COc1cc(/C=N/NC(=O)c2cccnc2)cc(Br)c1O | ? | -5 | -1
CC1(C)CC(=O)c2cc(C(=O)Nc3ccc(Br)cc3)c(=O)n(-c3ccc(Cl)cc3)c2C1 | nt | nt | 52*
CCOc1ccccc1OCCCC(=O)Nc1ccc(S(=O)(=O)Nc2cc(C)nc(C)n2)cc1 | -3% | 8 | 1
O=C1C2Sc3[nH]c(=O)sc3C(c3ccccc3)C2C(=O)N1c1ccccc1 (stereo unspecified) | 11% | -66* | 1
COc1cccc(-c2nnn(CC(=O)Nc3cc(OC)c(NC(=O)c4ccco4)cc3OC)n2)c1 | -14% | -21 | 0
C/C(=N\NC(=O)c1csc2ccccc12)c1ccc(O)cc1 | 2% | -3 | -7
Cn1c(-c2ccccc2)cnc1SCC(=O)N1CCCc2ccccc21 | 18% | 12 | -6
Cc1csc(SCC(=O)O)n1 | 17% | 0 | -3
COc1ccc(CC(O)CO)cc1OCc1ccccc1 (stereo unspecified) | 6% | -5 | -4
Oc1cccc(C=NNc2ccccn2)c1 | 18% | -1 | -3
Cc1cccc(NC(=S)NNC(=O)c2csc(C(C)C)c2)c1 | 14%[7.66 µM] | 15 | -3
CCOc1ccc(NC(=O)COc2ccc3c(c2)OCO3)cc1 | 3% | 6 | 6
Cc1ccc(CNCCC2=CCCCC2)cc1 | ? | -67* | -50
O=C(c1cnc2sccn2c1=O)N1CCCc2ccccc21 | 0% | -52* | -5
COc1cc(S(=O)(=O)N2CCC(C(N)=O)CC2)c(C)cc1C | 16% | -104* | -15
Cc1nnc(NC(=O)C2CCN(c3cnccn3)CC2)s1 | -12%[7.66 µM] | -9 | -2
CC(=O)Nc1c(NC(C)C)c2ccccc2oc1=O | 18% | -15 | 2
O=C(NCc1cccs1)[C@@H]1CSC2c3ccccc3C(=O)N21 (stereo partly specified) | -16% | 1 | -17
c1ccc(CN2CCCC3(CCCN(Cc4nc(CC5CC5)no4)C3)C2)cc1 (stereo unspecified) | 8.9µM* | ? | 1
Cn1cc(C(=O)C(=O)N2CCc3ccccc32)c2ccccc21 | 16% | -20 | -4
SMILES | a7 integrin act | DRD3 antagonist | D3 ag
COc1ccc(Br)cc1CN1CCN(Cc2c[nH]c3ccccc23)CC1 | ? | -90* | -49
COC(=O)c1ccc(C23CC4(C2)[C@H](CN(Cc2cccnc2)[C@@H]4c2ccccc2)C3c2ccc(C(F)(F)F)cc2)cc1 (stereo partly specified) | 8% | -5 | 4
O=C(CSc1nc(=O)n2ccccc2n1)NCc1ccccc1 | 18% | -2 | 5
CC1CC(C)CN(CCCNC(=O)C2CCC(=O)N2C2CCCC2)C1 (stereo unspecified) | 0% | ? | 0
COc1cc(/C=C2\SC(=S)N(CCC(=O)Nc3ccccn3)C2=O)cc(OC)c1OC | -505% | 25 | 9
CCC(=O)NNC(=O)CCC(=O)Nc1cccc(Cl)c1C | 3% | -6 | 3
Cn1c(=O)c2cc(NC(=O)Cc3ccccc3F)ccc2n1-c1ccc(C(C)(C)C)cc1 | nt | ? | -19
CN1CCN(C(=O)c2ccc(-c3ccc(F)c(F)c3)c3ccoc23)CC1 | nt | -59* | -11
CC(=O)NC[C@H]1CN(c2ccc(N3CCOCC3)c(F)c2)C(=O)O1 | nt | nt | 2
CCOC(=O)N1CCN(C(=O)c2cnn3c(C)c(Cc4ccc(C)cc4)c(C)nc23)CC1 | -19% | 1 | 5
COC(=O)CN(c1ccccc1)S(=O)(=O)c1ccc(F)cc1 | 18% | -21 | 0
CCCn1c(SCC(=O)N2CCN(C(C)=O)CC2)nc2sc3c(c2c1=O)CCC3 | 3% | -8 | -5

Bioassay records: PubChem, National Center for Advancing Translational Sciences (NCATS)
